# Hits are enriched below; roughly 1.2% of the tested compounds scored in any of these assays.
# PfHsp40 yeast: rescue of yeast from PfHsp40 toxicity, primary screen, S. cerevisiae, ATP luminescence | S. cerevisiae expressing PfHsp40, growth rescue | growth rescue, % at 12.5 µM | hit rate 0.68% among 340,000; in the data active means growth rescue above about 28%, passing the limit was not always enough;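 further: yeast W303a lacking pdr1 and pdr3 grown in galactose medium; growth measured after three days at 30 °C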
# Yp Topo-I inh: Yersinia pestis topoisomerase I inhibitors, primary screen, biochemical, cleavage product accumulation, plate reader, single point; DNA topoisomerase I (Yersinia pestis CO92); AID 504884, 2011; Y. pestis Topo-I cleavage product accumulation; hit rate 0.064% among 360,000; activity, % at 10 µM; in the data active means activity above about 50%, passing the limit was not always enough
# PrP 5UTR inh: inhibition of PrP 5' UTR reporter expression; cell-based PrP 5' UTR mRNA reporter, plate reader; inhibition, % (concentration not given with the values); hit rate 0.35% among 340,000; in the data active means inhibition above about 52%
# BioA inh: M. tuberculosis BioA enzyme inhibitors, primary screen, biochemical, plate reader, single point, HTS | 7,8-diaminopelargonic acid synthase BioA (Mycobacterium tuberculosis) | purified M. tuberculosis BioA enzyme | inhibition, % at 9.99 µM | hit rate 0.096% among 360,000; in the data active means inhibition above about 40%
# TcdB inh: TcdB glycohydrolase inhibitors, primary screen, biochemical, single point, plate reader; TcdB glycohydrolase enzymatic assay; hit rate 0.24% among 350,000; AID 652162, 2013; inhibition, % at 9.99 µM; in the data active means inhibition above about 10%
# FadD28 binding: inhibitors of FadD28 bisubstrate probe binding, primary screen, biochemical, fluorescence polarization, single point; inhibition, % at 12.5 µM; hit rate 0.22% among 360,000; AID 588549, 2011; in the data active means inhibition above about 8.5%, passing the limit was not always enough
# A number is an active result; - = inactive; . = no result given; ! = not confirmed by another sample.
SMILES,PfHsp40 yeast,Yp Topo-I inh,PrP 5UTR inh,BioA inh,TcdB inh,FadD28 binding
Nc1nc(Nc2ccc(Cl)cc2)n[nH]1,-,-,-,-,.,-
COC(=O)C1=C(C(=O)OC)SC2(S1)C(C(=O)OC)=C(C(=O)OC)SC1=C2c2cc(C)cc(C)c2NC1(C)C,-,-,-,-,.,-
CC(Oc1ccc(F)cc1)C(=O)Nc1ccccc1N1CCCCC1 (stereo not given),-,65,-,-,-,-
COc1ccc(C2CC(=O)Oc3c(C(C)C)ccc(C)c32)cc1 (stereo not given),-,-,-,-,-,8.8
CN1C(=O)NC(c2ccc(O)cc2)C2=C1CN(c1ccccc1)C2=O (stereo not given),-,-,-,-,-,-
COc1cc(CCC(=O)OCC(N)=O)cc(OC)c1OC,-,-,-,.,-,-
Cc1ccc(S(=O)(=O)N(C)C[C@H]2OCCCC[C@H](C)Oc3ccc(NC(=O)Nc4c(C)noc4C)cc3C(=O)N([C@H](C)CO)C[C@@H]2C)cc1,.,.,.,-,-,.
C[C@@]12C(=O)Nc3ccc(Br)cc3C(=O)N1[C@H]1c3ccccc3OC[C@@H]1[C@@H]2c1ccccc1,127.6,-,-,-,.,-
CCN1[C@@H]2c3cccc(=O)n3C[C@@H]2[C@@H](CO)[C@@H]1C(=O)N1CCc2ccccc2C1,.,.,.,-,-,.
CC(N)C(=O)NC(C(=O)N1CCCC1C(=O)NC(c1ccccc1)c1ccccc1)C(C)C (stereo not given),-,-,-,-,11,-
CCCNC(=O)N1CC2(C1)CN(C(=O)CC1CC1)[C@H](CO)c1c2c2ccc(OC)cc2n1C,.,.,.,.,-,.
COc1cc2c(ccc3c4cc(OC)c(OC)cc4c[n+](C)c23)cc1O,126.9,-,-,.,-,-
CC(=O)N1CC2(C1)[C@@H](c1ccc(-c3ccc(F)cc3)cc1)[C@@H](CO)N2C(C)=O,.,.,.,.,-,.
Oc1ccc(/C=N/NC(=S)Nc2cccnc2)cc1O,-,-,-,.,26,-
c1ccc(-c2n[nH]c(-c3ccccc3)c2-c2nc3ccccc3[nH]2)cc1,30,-,-,-,.,-
CC12CCC3C(=CCc4cc(O)ccc43)C1CC(=NO)C2O (stereo not given),-,-,-,.,13.0,-
O=S(=O)(N1CCCCC1)n1nnc2cc3ccccc3cc21,.,.,.,.,-,.
COc1ccc(-c2cn(CCC(=O)NCc3ccc(C)cc3)c(-c3ccncc3)n2)cc1,-,-,-,-,-,-
CCOC(=O)c1cnc(-n2nc(C)cc2C)nc1NCCc1ccccc1,65,-,-,-,.,-
CCOc1ccc(NS(=O)(=O)c2ccc(Cl)c(N=Nc3c(O)[nH]c(=S)[nH]c3=O)c2)cc1Br,.,-,.,-,-,15
CN(C)S(=O)(=O)c1ccc(C(=O)NCc2ccccc2)cc1,-,-,-,.,.,-
CCc1sc(C(=O)Nc2nc(-c3ccccn3)cs2)cc1C,441.1,-,-,-,.,-
CCOC(=O)c1cc(NC(=O)CNCC(c2ccccc2)N(C)C)cc(C(=O)OCC)c1 (stereo not given),-,-,-,-,-,-
COc1ccc(S(=O)(=O)Nc2ccc3c(c2)CC(=O)N([C@H](C)CO)C[C@H](C)[C@H](CN(C)S(=O)(=O)c2ccccc2)O3)cc1,.,.,.,-,.,.
O=C(N/N=C/c1ccc(-c2cccc([N+](=O)[O-])c2)o1)c1ccc([N+](=O)[O-])cc1,146,-,-,.,-,-
SMILES,PfHsp40 yeast,Yp Topo-I inh,PrP 5UTR inh,BioA inh,TcdB inh,FadD28 binding
CC12CCC(O)CC1=CCC1C2CCC2(C)C3=NN=CC3CC12 (stereo not given),86,-,-,-,-,-
COc1ccc(S(=O)(=O)Nc2ccc3oc(C)c(C(=O)O)c3c2)cc1,-,-,-,-,15,-
Nc1c(Cl)cc(Cl)cc1C(=O)OCC(=O)NC1CC1,124.4,-,-,-,.,-
C[C@@H]1CC2C3CC=C4C[C@@H](O)CC[C@]4(C)C3CC[C@]2(C)[C@H]1O (stereo not given in full),-,-,-,-,-,-
O=C(O)c1ccn2c(C(=O)c3ccc(Cl)cc3)c(-c3ccccc3)cc2c1,72,-,-,-,-,-
Cc1ccn(CCC(=O)NC2CC(C)(C)Cc3c2cnn3-c2ccccc2C)n1 (stereo not given),-,-,-,-,10,-
Cc1cc(Cl)ccc1OCC(=O)Nc1ccccc1N1CCOCC1,-,53,-,-,.,-
Cc1noc(C)c1S(=O)(=O)Nc1ccc2c(c1)CC(=O)N([C@@H](C)CO)C[C@H](C)[C@@H](CN(C)S(C)(=O)=O)O2,.,.,.,-,.,.
COc1cccc(-c2cc3nc(-c4ccccc4)cc(N4CCCC(O)C4)n3n2)c1 (stereo not given),72,-,-,.,.,-
CCCC1COC(Cn2cncn2)(c2ccc(Cl)cc2Cl)O1 (stereo not given),134.1,-,-,-,.,-
CSc1ccc(S(=O)(=O)NC2CC3CCC2C3)cc1 (stereo not given),77.9,-,-,-,-,-
CO[C@@H]1CC[C@H]2CCOc3ccc(C#N)cc3C(=O)N(C)C[C@H](C)C(=O)N(C)C[C@@H]1O2,.,.,.,-,-,.
C[C@H]1CN([C@@H](C)CO)C(=O)CCCn2cc(nn2)CO[C@H]1CN(C)S(=O)(=O)c1ccc(C#N)cc1,.,.,.,-,-,.
CNC(=O)c1nnsc1S(=O)(=O)c1ccc(Cl)cc1,209,-,-,-,-,-
C[C@@H]1CN([C@H](C)CO)C(=O)c2cc(NC(=O)c3ccncc3)ccc2O[C@@H](C)CCCCO[C@@H]1CN(C)CC1CCCCC1,.,.,.,-,-,.
CN1[C@H](C(=O)NCCCN2CCOCC2)[C@@H](CO)[C@@H]2Cn3c(ccc(/C=C/c4ccccc4)c3=O)[C@@H]21,.,.,.,-,.,.
COc1cccc(CN(C)C[C@H]2OCc3cn(nn3)CCCC(=O)N([C@@H](C)CO)C[C@H]2C)c1,.,.,.,-,-,.
O=C(C[C@@H]1C[C@@H]2c3cc(NS(=O)(=O)c4ccc(F)cc4)ccc3O[C@@H]2[C@H](CO)O1)NCC1CC1,.,.,.,-,.,.
COc1ccc(CN(C)C(=O)C2CCN(S(=O)(=O)c3cccs3)CC2)cc1F,69,-,-,-,-,-
CCCOC(=O)c1ccc(NC(=O)COC)cc1,-,-,-,-,.,-
c1ccc(OCCSc2nnc3sc4ccccc4n23)cc1,-,-,-,-,12,-
C[C@@H]1CN([C@H](C)CO)C(=O)c2cc(C#CCN(C)C)cnc2O[C@H]1CN(C)C(=O)CN1CCOCC1,.,.,.,-,-,.
CC(C)NC(=O)N(C)C[C@H]1Oc2ccc(NC(=O)Nc3ccc4c(c3)OCO4)cc2C(=O)N([C@@H](C)CO)C[C@H]1C,.,.,.,-,-,.

# Screening data (PubChem BioAssay)
